# Measurements from PubChem BioAssay (Tox21).
# A number with no mark means an inactive call. Activity calls are given as the source filed them. Calls come from the whole dose curve.
# Target: Gonadotropin-releasing hormone receptor (Homo sapiens) (UniProt P30968)
# Test: Human gonadotropin-releasing hormone receptor (GnRHR) small molecule agonists, calcium flux assay in GnRHR-HEK293 cells (AID 1920063); note: nearly all actives have a fitted effect of over 35% in size
# Conditions: calcium flux fluorescence, agonist mode; series mostly up to 57.6 µM; activity change: at the top concentration
# Source text: National Center for Advancing Translational Sciences [NCATS]
# Division of Preclinical Innovation [DPI]
# U.S. Environmental Protection Agency [EPA]
# National Institutes of Environmental Health Sciences [NIEHS]
# National Toxicology Program [NTP]
# U.S. Food and Drug Administration [FDA]
# Gonadotropin-releasing hormone receptor (GnRHR) is a G-protein-coupled receptor (GPCR) and acts (through phospholipase C) to increase intracellular inositol trisphosphate and then release intracellular calcium stores. Cell-based GnRHR-Hek293 calcium influx assay is using HEK293 cells that have been genetically engineered to express the human GnRHR, which activity can be measured by calcium signaling. A compound/drug can activate (agonist) GnRHR that can be monitored by levels of intracellular calcium.
# GnRHR-HEK293 cells developed by Codex Corp contain human GnRHR reporter gene, which was stably integrated into HEK 293 cells. The compound activation can be detected by fluorescence intensity via calcium flux assay. This cell line has been used to screen the Tox21 10K compound library to identify GnRHR agonists.
# GnRHR-Hek293 cells were dispensed at 1500cells/4uL/well in 1536-well black wall/clear bottom plates using a multidrop dispenser. After the assay plates were incubated at a 37 C/5% CO2 incubator for 18 hours, 4 uL of Calcium Dye Solution was added to each well. The plates were incubated at 37 C for 1 hour. For agonist mode, 23 nL of compounds dissolved in DMSO, positive controls or DMSO only was transferred to the assay plate by a pin tool station. The fluorescence intensity in the plates was measured using FDSS 7000EX kinetic plate reader with a filter set of Ex/Em=480/540 for 3 min at 1 sec intervals. Each test compound was measured at 15 concentrations and in triplicates.
# % is set by controls: 0 for no effect and ±100 for the full control effect; potency is the fitted concentration of half-maximal effect.
# Chain of Gonadotropin-releasing hormone receptor (Homo sapiens) (P30968 whole entry, looked up): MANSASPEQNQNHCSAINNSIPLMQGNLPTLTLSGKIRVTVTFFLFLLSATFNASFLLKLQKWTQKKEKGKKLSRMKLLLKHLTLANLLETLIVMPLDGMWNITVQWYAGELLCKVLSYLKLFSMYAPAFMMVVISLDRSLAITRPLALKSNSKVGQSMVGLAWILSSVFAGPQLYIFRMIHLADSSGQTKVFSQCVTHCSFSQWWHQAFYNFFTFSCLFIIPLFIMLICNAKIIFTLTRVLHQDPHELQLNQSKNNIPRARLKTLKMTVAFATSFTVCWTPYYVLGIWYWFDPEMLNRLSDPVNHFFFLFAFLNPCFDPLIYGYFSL
SMILES,activity change,Potency
C=CCn1c(=O)n([C@@H]2O[C@H](CO)[C@@H](O)[C@H]2O)c2nc(N)[nH]c(=O)c21,"0.762% [at 26.4 µM, hits give high values]",
Nc1ccccc1O,-2.36%,
C=C[C@@H](C)CCC=C(C)C,0.0565%,
CCCCCCCCCCc1ccccc1,-0.563%,
Cc1cccc(C)c1C,-0.451%,
Oc1ccc(C(O)CNCCCCCCNCC(O)c2ccc(O)c(O)c2)cc1O (stereo not given),,0.0756 µM (active)
CCOc1ccc(NC(=O)OC(C)C)cc1OCC,-0.585%,
NCCCCCC(=O)O,"-1.6% [at 26.4 µM, hits give high values]",
O=S(O)O,"-0.296% [at 11.8 µM, hits give high values]",
COc1ccccc1N1CCN(CCCCNC(=O)c2ccc(-c3ccc(C(C)=O)cc3)cc2)CC1,"1.37% [at 26.4 µM, hits give high values]",
Cc1ccc(N(CCO)CCO)cc1,-0.948%,
CCN(CC)c1ccc(C=O)cc1,-1.32%,
CCCCC,,38.3 µM (active)
CCN(CC)c1ccc(N)cc1,-1.81%,
CC(C)Nc1nc(N)nc(Cl)n1,0.0125%,
N#CCc1ccc(Cl)cc1Cl,-0.207%,
N=C1N=C(N)c2ccccc21,-0.532%,
CN(C)CCN(C)CCN(C)C,3.2%,
O=C1OC(=O)C2C3C=CC(C3)C12 (stereo not given),-0.257%,
CN(C)[C@@H]1C(=O)C(C(=O)NCN2CCCC2)=C(O)[C@@]2(O)C(=O)C3=C(O)c4c(O)cccc4[C@@](C)(O)C3C[C@@H]12 (stereo not given in full),"1.24% [at 26.4 µM, hits give high values]",

SMILES,activity change,Potency
COc1c(N2CCNC(C)C2)c(F)cc2c(=O)c(C(=O)O)cn(C3CC3)c12 (stereo not given),"0.37% [at 26.4 µM, hits give high values]",
CCOC(=O)C1=NN(c2ccc(Cl)cc2Cl)C(C)(C(=O)OCC)C1 (stereo not given),-1.24%,
O=C1CCCCCCCCCCOCCCCO1,5.44%,
CC1(C)CC(N)CC(C)(C)N1,0.522%,
CCCCCCCCc1ccc(S(=O)(=O)O)cc1,1.33%,
CC(C)(O)CCCC1=CCC(C=O)CC1 (stereo not given),0.039%,
C[C@@H]1O[C@@H](O[C@@H]2[C@@H](O)[C@H](OCCc3ccc(O)c(O)c3)O[C@H](CO[C@@H]3O[C@H](CO)[C@@H](O)[C@H](O)[C@H]3O)[C@H]2OC(=O)/C=C/c2ccc(O)c(O)c2)[C@H](O)[C@H](O)[C@H]1O,0.839%,
CCCCCCC(CCCCCCCCCCC(=O)OCC(COC(C)=O)OC(C)=O)OC(C)=O (stereo not given),"-0.82% [at 26.4 µM, hits give high values]",
CCCSS/C(CCO)=C(\C)N(C=O)Cc1cnc(C)nc1N,"0.904% [at 26.4 µM, hits give high values]",
CC1=CC(=O)CC(C)(C)C1(O)/C=C/C(C)=C\C(=O)O (stereo not given),-0.708%,
CCCCCCCCCCCCCCBr,0.571%,
COc1cc(C(=O)NCCCCCC(=O)O)cc(OC)c1OC,"1.22% [at 26.4 µM, hits give high values]",
CC(O)c1ccccc1 (stereo not given),-0.912%,
CCC(C(=O)OCCN1CCOC(c2ccccc2)C1C)c1ccccc1 (stereo not given),"3.02% [at 26.4 µM, hits give high values]",
CCCCCCCCCCCC,-0.703%,
CCCC(C)C,1.98%,
O=C(O)c1ccccc1Cl,-0.412%,
CS(=O)(=O)c1ccc([C@@H](C[C@H]2CCC(=O)C2)C(=O)Nc2cnccn2)cc1Cl,0.434%,
COc1ccc(OC(=O)N(CC(=O)O)Cc2ccc(OCCc3nc(-c4ccccc4)oc3C)cc2)cc1,"-2.2% [at 26.4 µM, hits give high values]",
CC1(C)OC[C@@H](COC(=O)CCc2ccc(OC[C@@H](O)CNCCNC(=O)N3CCOCC3)cc2)O1,"-1.54% [at 26.4 µM, hits give high values]",
